Compound activity from PubChem.
In the library only some 6.7% were active in any assay of this set; here they are far more common.
Pf Dd2 inh – inhibitors of Plasmodium falciparum Dd2 growth | P. falciparum Dd2 growth, SYBR Green, 72 h; hits give low values | activity change, % at 10 µM | 94,000 tested, 2.3% active; in the data active = activity change below about -80%; inconclusive = no clear call, values can overlap the other calls
C diff HTS – C. difficile growth inhibition; Clostridium difficile clinical isolate growth, OD600, 24 h; hits give low values; 86,000 tested, 0.25% active; growth activity, negative = inhibition, % at 16 µg/mL (by protocol); AID 1259249;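 active = mean growth activity at or below -80% and every replicate also at or below -80%; inconclusive = mean at or below -80% but some replicate above -80%; inactive = mean growth activity above -80%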
T cruzi growth-1 – T. cruzi proliferation inhibition | 77,000 tested, 5.9% active | T. cruzi beta-gal in NIH3T3, GalScreen luminescence, 90 h | AID 624255 | inhibition, % at 8.34 µM;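 active = mean inhibition above about 93%, with at least 55% of replicates each passing it, limit read from the data, passing the limit was not always enough; inconclusive = only one of those two conditions holds; inactive = neither condition holds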
T cruzi growth-2 – blocks T. cruzi growth in NIH3T3 host cells; shares compounds with T cruzi growth-1; T. cruzi beta-gal in NIH3T3, GalScreen luminescence, 90 h; inhibition, % at 8.35 µM; 5,600 tested, 72% active;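 active = mean replicate inhibition above about 95% and at least 55% of replicates individually reaching it, limit read from the data; inconclusive = only one of the two criteria is met; inactive = neither criterion is met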
T cruzi growth-3 – Trypanosoma cruzi proliferation inhibition; 5,600 tested, 21% active; inhibition, % at 2.09 µM; T. cruzi beta-gal in NIH3T3, GalScreen luminescence, 90 h; shares compounds with T cruzi growth-1;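 active = mean inhibition above about 95%, with at least 55% of replicates also reaching it, limit read from the data; inconclusive = meets just one of the two conditions; inactive = meets neither condition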
3T3 cytotox – kills mouse NIH/3T3 fibroblasts. AID 651742. shares compounds with T cruzi growth-1. 5,600 tested, 14% active. cytotoxicity (signal decrease), % at 8.35 µM. NIH/3T3 viability, CellTiter-Glo ATP luminescence, 90 h;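 active = mean signal decrease across replicates above about 35% based on untreated-well scatter, with enough replicates individually passing, limit read from the data; inconclusive = no rule stated though some were filed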
NIH3T3 tox 2 – NIH/3T3 (mouse) viability loss | shares compounds with T cruzi growth-1 | 5,600 tested, 56% active | AID 651744 | NIH/3T3 viability, CellTiter-Glo ATP luminescence, 90 h | inhibition, % at 24.9 µM;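 active = mean loss of cell viability signal at or above a set limit, and enough replicates individually reaching it; inconclusive = meets only the mean limit or only the replicate share; inactive = meets neither condition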
Hits are given with their value; - = inactive; ? = inconclusive; . = not tested or not shown; + = active, no number; ! = a repeat was not active.

SMILES	Pf Dd2 inh	C diff HTS	T cruzi growth-1	T cruzi growth-2	T cruzi growth-3	3T3 cytotox	NIH3T3 tox 2
CO[C@@H]1CN(C)C(=O)c2ccc(NC(=O)c3ccccc3F)cc2OC[C@H](C)N(C(=O)c2ccccc2F)C[C@@H]1C	-	.	-	.	.	.	.
C[C@H](CO)N1C[C@H](C)[C@H](CN(C)C(=O)c2ccc3c(c2)OCO3)Oc2cc(/C=C/c3ccccc3)ccc2S1(=O)=O	-83	-	106	104	-	-	27
C[C@@H]1CN([C@@H](C)CO)S(=O)(=O)c2ccc(C#C[C@@H](C)O)cc2O[C@H]1CN(C)Cc1ccncc1	-	-	102.3	100.9	-	-	27.1
C[C@@H]1CN([C@@H](C)CO)C(=O)c2cc(NS(=O)(=O)c3ccc(Cl)cc3)ccc2O[C@H]1CN(C)C(=O)Nc1ccc(F)cc1	-	-	-	.	.	.	.
CCCN(C)C[C@H]1OCCCC[C@H](C)Oc2ccc(NS(=O)(=O)c3ccc(F)cc3)cc2C(=O)N([C@H](C)CO)C[C@H]1C	-	-	-	.	.	.	.
COc1cc(CN2CC3(CN(C(=O)c4ccc5c(c4)OCO5)C3)c3c(n(C)c4cc(OC)ccc34)[C@@H]2CO)cc(OC)c1	-	-	.	.	.	.	.
C[C@H](CO)N1C[C@H](C)[C@@H](CN(C)S(=O)(=O)c2ccc(Cl)cc2)OCc2cnnn2CCCC1=O	-	-	-	.	.	.	.
O=C(c1ccccn1)N1C[C@H]2[C@@H](c3ccccc31)[C@@H](CO)N2C(=O)C1CCOCC1	-	-	-	.	.	.	.
C[C@H]1CCCCO[C@@H](CN(C)Cc2ccc(C(=O)O)cc2)[C@@H](C)CN([C@@H](C)CO)C(=O)c2cc(NS(=O)(=O)c3ccccc3)ccc2O1	-	-	-	.	.	.	.
COc1ccccc1CNC(=O)C[C@H]1CC[C@@H](NC(C)=O)[C@@H](CO)O1	-	-	-	.	.	.	.
C[C@H](CO)N1C[C@H](C)[C@H](CN(C)C(=O)C2CC2)Oc2cc(/C=C/c3ccccc3)ccc2S1(=O)=O	-	-	-	.	.	.	.
CC(C)NC(=O)Nc1ccc2c(c1)CC(=O)N([C@@H](C)CO)C[C@@H](C)[C@H](CN(C)S(=O)(=O)c1ccc(Cl)cc1)O2	-	-	-	.	.	.	.
C[C@H]1CCCCO[C@@H](CN(C)C(=O)Nc2ccc(C(F)(F)F)cc2)[C@@H](C)CN([C@@H](C)CO)C(=O)c2cc(NC(=O)NC3CCCCC3)ccc2O1	-	-	123.4	101.1	113.0	-	-
C[C@H]1CCCCO[C@H](CN(C)S(=O)(=O)c2cccs2)[C@@H](C)CN([C@@H](C)CO)C(=O)c2cc(NS(=O)(=O)c3ccccc3)ccc2O1	-	-	105	106	-	-	-
C[C@H]1CCCCO[C@H](CN(C)C(=O)Nc2ccc(C(F)(F)F)cc2)[C@@H](C)CN([C@@H](C)CO)C(=O)c2cc(NC(=O)Nc3cccc4ccccc34)ccc2O1	-82.8	-	103.3	109.4	108.6	-	-
C[C@@H]1CN([C@@H](C)CO)S(=O)(=O)c2ccc(C#Cc3ccccn3)cc2O[C@H]1CN(C)Cc1cccc(F)c1	-	-	120	97	-	-	-
Cc1ccccc1S(=O)(=O)N1CC[C@H]2[C@H](CO)Nc3ccc(-c4cccc(C#N)c4)cc3[C@H]21	-	-	-	.	.	.	.
C[C@@H]1CN([C@H](C)CO)S(=O)(=O)c2ccc(C#CCN(C)C)cc2O[C@@H]1CN(C)C(=O)C1CCC1	-	-	-	.	.	.	.
COc1ccccc1-c1ccc([C@H]2[C@H](CO)N3CCCCN(Cc4ccncc4)C[C@@H]23)cc1	-	-	-	.	.	.	.
CO[C@H]1CN(C)C(=O)c2ccc(NC(C)=O)cc2OC[C@H](C)N(C(=O)C2CC2)C[C@@H]1C	-	-	.	.	.	.	.
C[C@@H]1CN([C@H](C)CO)C(=O)c2ccccc2-c2ccccc2CO[C@@H]1CN(C)C(=O)Nc1cccc(Cl)c1Cl	-	-	.	.	.	.	.
Cc1ccc(S(=O)(=O)Nc2ccc3c(c2)C(=O)N([C@H](C)CO)C[C@H](C)[C@H](CN(C)C(=O)NC2CCCCC2)OCCCC[C@@H](C)O3)cc1	-	-	-	.	.	.	.
C/C=C/c1ccc2c(c1)O[C@@H](CN(C)C(=O)CN1CCOCC1)[C@H](C)CN([C@H](C)CO)S2(=O)=O	-	-	-	.	.	.	.
C[C@H](CO)N1C[C@H](C)[C@@H](CN(C)S(=O)(=O)c2cn(C)cn2)Oc2ncc(/C=C/c3ccccc3)cc2C1=O	-	-	-	.	.	.	.
C[C@@H]1CCCCO[C@H](CN(C)C(=O)Nc2ccccc2)[C@@H](C)CN([C@H](C)CO)C(=O)c2cc(NC(=O)Nc3cccc4ccccc34)ccc2O1	-	.	-	.	.	.	.
SMILES	Pf Dd2 inh	C diff HTS	T cruzi growth-1	T cruzi growth-2	T cruzi growth-3	3T3 cytotox	NIH3T3 tox 2
C[C@@H]1CN([C@H](C)CO)C(=O)c2cc(NC(=O)CCCCCC(=O)Nc3ccccc3N)ccc2O[C@@H]1CN(C)Cc1ccc(Cl)c(Cl)c1	-	.	-	.	.	.	.
C[C@H]1CN([C@@H](C)CO)S(=O)(=O)c2ccc(C#CC3CC3)cc2O[C@H]1CN(C)C(=O)Nc1cc(F)ccc1F	-	.	120.8	108.5	-	-	-
C[C@H]1CN([C@@H](C)CO)C(=O)c2cc(NS(=O)(=O)c3ccc(Cl)cc3)ccc2O[C@H]1CN(C)S(=O)(=O)c1ccc(F)cc1	-	-	-	.	.	.	.
C[C@H]1CN([C@@H](C)CO)C(=O)c2cc(NC(=O)CCC(F)(F)F)ccc2O[C@@H]1CN(C)C(=O)Nc1ccc(F)cc1	-	-	-	.	.	.	.
C[C@H]1CCCCO[C@H](CN(C)C(=O)Nc2ccc(C(F)(F)F)cc2)[C@@H](C)CN([C@@H](C)CO)C(=O)c2cc(NC(=O)Nc3ccc4c(c3)OCO4)ccc2O1	-85	-	107	102	110	-	-
COc1cccc(S(=O)(=O)N2CC[C@@H]3[C@H](CO)Nc4ccc(C#Cc5ccccc5)cc4[C@@H]32)c1	-	-	-	.	.	.	.
Cc1ccc(S(=O)(=O)N2CC[C@@H]3[C@H](CO)Nc4ccc(-c5ccccc5F)cc4[C@@H]32)cc1	-	-	111.9	101.7	110.3	40.4	59.9
C[C@H]1CN([C@@H](C)CO)C(=O)c2cc(NS(=O)(=O)c3ccccc3)ccc2O[C@@H]1CN(C)C(=O)Nc1ccc(C(F)(F)F)cc1	-	.	-	.	.	.	.
COc1ccc2c3c([nH]c2c1)[C@@H](CO)N(Cc1ccccn1)CC31CCN(C(=O)c2ccccn2)CC1	-	-	.	.	.	.	.
C[C@@H]1CN([C@H](C)CO)C(=O)CCCn2cc(nn2)CO[C@@H]1CN(C)C(=O)c1ccc(N2CCN(C)CC2)cc1	-	-	120	-	-	-	-
C[C@@H]1CCCCO[C@@H](CN(C)CC2CCCCC2)[C@H](C)CN([C@@H](C)CO)C(=O)c2cc(NC(=O)Nc3ccc(C(F)(F)F)cc3)ccc2O1	-	-	?	-	108	117	104
C[C@@H]1CN([C@@H](C)CO)C(=O)c2cc(NS(=O)(=O)c3ccc(F)cc3)ccc2O[C@@H]1CN(C)Cc1ccc(Cl)c(Cl)c1	-	-	100.6	98.6	-	?	107.2
CN(C)CC(=O)N1CCCCN2[C@@H](CO)[C@@H](c3ccc(-c4cccnc4)cc3)[C@@H]2C1	-	-	?	?	-	-	-
O=C(C[C@@H]1CC[C@@H]2[C@H](COC[C@@H](O)CN2C(=O)Nc2ccc(C(F)(F)F)cc2)O1)NC1Cc2ccccc2C1	-	-100!	112	96	-	-	105
